# In all, about 1,300 compounds went through this assay and about 1,200 (92%) were called active. So high a share suggests a set chosen from earlier hits. These entries were drawn from the full list. Unmarked numbers belong to inactive results.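 The calls were made as follows: active = inhibition of the VIM-2 beta-lactamase enzyme above about 11% from the earlier first-round screen (limit read from the data); inactive = the rest.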
# Tested on: VIM-2 metallo-beta-lactamase (Pseudomonas aeruginosa)
# Assay: VIM-2 metallo-beta-lactamase inhibitors, confirmation, biochemical, epi-absorbance, hits shared with IMP-1 screen (AID 2187);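 also: 0% = VIM-2 with DMSO and 100% = buffer wells without enzyme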
# Conditions: purified VIM-2, nitrocefin hydrolysis, at 5.6 µM, hits give high values
row,SMILES,inhibition
1,COc1cc(-c2nn3c(-c4cccc(C)c4)nnc3s2)cc(OC)c1OC,22.1% (active)
2,CCOCCCNc1c(CC)c(C)c(C#N)c2nc3ccccc3n12,20.6% (active)
3,Cc1cc(-c2ccc(/C=N/n3cnnc3)o2)c([N+](=O)[O-])cc1C,69.9% (active)
4,CCN1CCN(CCNC(=O)c2ccc3c(c2)NC(=O)/C(=C\c2ccc(OC)c(OC)c2)S3)CC1,30.4% (active)
5,O=c1[nH]c(-c2ccccc2)c(-c2ccccc2)[nH]1,45.7% (active)
6,CC(=O)c1ccc(-c2ccc(Cn3c(C)nc4cc(N)c(C)nc43)cc2)cc1,26.6% (active)
7,COc1nc(N=C(N)N)nc2c(C)cccc12,24.9% (active)
8,CCc1cc(=O)oc2cc(C)cc(OCC(=O)N3CCC[C@@H]3C(=O)O)c12,19.7% (active)
9,CCOc1cc(/C=C2\SC(N3CCCCC3)=NC2=O)ccc1O,19% (active)
10,Cc1cc(C)c2nc3nc(C)cc(C)c3c(N)c2c1,28.1% (active)
11,CC(NS(=O)(=O)c1ccccc1)c1n[nH]c(=S)n1-c1ccccc1 (configuration not stated),28.1% (active)
12,Nc1nnc2c(C(F)(F)F)nc3ccccc3n12,21.3% (active)
13,Fc1ccc(-c2ccc(CNCc3ccccn3)o2)cc1Cl,54.3% (active)
14,CC1CCCC(C)N1CCCNC(=O)c1cc2c(=O)n(C)c3ccccc3c2n1C (configuration not stated),29.3% (active)
15,Cc1ccc2nc(C)c3c(c2c1)N(c1ccccc1)CC3,25.2% (active)
16,CC(C)(C)CC(=O)Nc1nnc(SCC(=O)NCc2cccs2)s1,27.4% (active)
17,O=C(COc1cc2oc(=O)c3c(c2cc1Cl)CCC3)NCCCN1CCOCC1,34.9% (active)
18,COC(=O)c1ccc(-c2noc(CN(Cc3ccccn3)CC3CCCO3)n2)cc1 (configuration not stated),26.8% (active)
19,CCN1CCN(C(=O)Cn2nc(C)n3c(cc4c(OC)cccc43)c2=O)CC1,41.4% (active)
20,CNC(=O)c1ccsc1NC(=O)c1ccc(S(=O)(=O)N2CCOCC2)cc1,26.7% (active)
21,COc1ccc(/C=N/N(C)C2=NS(=O)(=O)c3ccccc32)cc1OC,20.6% (active)
22,COc1ccc(Nc2cc(C)nc(-n3nc(C)cc3C)n2)cc1,25.1% (active)
23,Cc1cc(NCc2ccco2)n2c(nc3ccccc32)c1C#N,53% (active)
24,Cn1c(-c2sccc2OCc2cccc(C(F)(F)F)c2)n[nH]c1=S,37.3% (active)
25,CCN(CC)c1ccc2cc(C(N)=O)/c(=N\NC(=O)c3ccncc3)oc2c1,37.4% (active)
26,CCOC(=O)N1CCN(C(=O)C2CCN(c3ncnc4c3sc3cccc(F)c34)CC2)CC1,22% (active)

row,SMILES,inhibition
1,CCN1CCCC1CNC(=O)c1cc2c(=O)n(C)c3ccccc3c2n1C (configuration not stated),32.5% (active)
2,Nc1cccc2c1C(=O)N(Cc1nnc(-c3ccccc3Br)o1)C2=O,18.7% (active)
3,COc1ccc(Cc2nnc(NS(=O)(=O)Cc3ccccc3)s2)cc1,21.1% (active)
4,CCC1CCCCN1CCCNC(=O)c1cc2c(Cl)nc3ccccc3c2s1 (configuration not stated),32.2% (active)
5,Cc1nc2ccccc2c2oc(C(=O)NCCCN3CCC(C)CC3)cc12,29.2% (active)
6,COC(=O)c1c(NC(=O)c2ccc(S(=O)(=O)N3CCOCC3)cc2)sc2c1CCN(C(C)C)C2,71.3% (active)
7,Cc1cc([N+](=O)[O-])c(-c2ccc(/C=N/n3cnnc3)o2)cc1Cl,67.5% (active)
8,Cc1ccc(Cl)cc1-c1ccc(/C=N/n2cnnc2)o1,41.2% (active)
9,C=CCn1c(-c2ccccc2OCC)n[nH]c1=S,24.7% (active)
10,Cn1c2ccccc2c(=O)c2c(O)cccc21,38.6% (active)
11,Cc1cccn2c(=O)c(C=O)c(Nc3ccc(S(N)(=O)=O)cc3)nc12,26.6% (active)
12,COc1cc(/C=N/Nc2nn3cnnc3c3ccccc23)cc(OC)c1OC,53.9% (active)
13,Cn1c(=O)c2c(nc(N3CCOCC3)n2CCNC2=NCCC2)n(C)c1=O,28% (active)
14,CCCc1ccc(OCCNC(=O)c2ccco2)cc1,0.92%
15,O=C(NCCCN1CCOCC1)c1cnn2c(-c3ccccc3)cc(-c3ccccc3)nc12,45.4% (active)
16,COc1ccc(-c2nn3c(-c4ccccc4)nnc3s2)cc1OC,34.6% (active)
17,CCN(CC)CCOc1ccc2c(c1)C(=NNC(=O)c1ccccn1)c1cc(OCCN(CC)CC)ccc1-2,43.4% (active)
18,COc1cc(NC(=O)C2=C(C)OCCS2)c(Cl)cc1C(=O)NCCN1CCN(C)CC1,34.3% (active)
19,NC(=O)C1CCN(C(=O)COc2ccc3c4c(c(=O)oc3c2)CCC4)CC1,22.5% (active)
20,O=C1Nc2cc(C(=O)N3CCC(N4CCCCC4)CC3)ccc2S/C1=C\c1ccccc1,38.5% (active)
21,CCOc1cc(/C=C2\SC(N3CCCC(C)C3)=NC2=O)ccc1O (configuration not stated),20.7% (active)
22,COc1ccc(CCn2c(=N)c(C(=O)NCC3CCCO3)cc3c(=O)n4cccc(C)c4nc32)cc1OC (configuration not stated),27.6% (active)
23,CN(C)CCNc1ccc(-c2n[nH]c(=O)c3ccccc23)cc1[N+](=O)[O-],84.4% (active)
24,CN1CCN(c2ccc(NC(=O)c3ccc4c(c3)[nH]c(=O)n4Cc3ccc(F)cc3)cc2)CC1,33.6% (active)
25,Clc1cc(-c2ccc(/C=N/n3cnnc3)o2)ccc1Br,57% (active)
26,O=C(NC(=S)Nc1ccccc1C(=O)O)c1ccc(-c2ccc(Br)cc2)o1,8.47% (active)

# — PubChem BioAssay AID2187 (The Scripps Research Institute Molecular Screening Center, 2009)
